According to the supplement of paper PMC10849652:
Of roughly 7,900 targets only a part is listed; those with a hit were picked by preference. About 0.6% of all pairs of compound and target were hits. A number with no mark means an inactive call.

Experiments:
Assay in all cases: log2 fold change, soluble protein after heating vs DMSO (PISA); higher = thermal stabilisation; K562 cells, 10 uM, 30 min; active = over 0.2 and 3.5 SD of the protein, either way, in both replicates (recomputed)
saracatinib = compound: CN1CCN(CCOc2cc(OC3CCOCC3)c3c(Nc4c(Cl)ccc5c4OCO5)ncnc3c2)CC1 [saracatinib]
How it was run: (§1)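 Quantification of soluble protein used TMTpro 16plex LC-MS/MS, with channel sums equalised. Samples were the supernatant after 21,000xg for 90 min of pooled aliquots from K562 cells (2×10^6 cells/mL) treated with 10 μM compound for 30 min, heated for 3 min over 48°C-58°C, and extracted in PBS with 0.5% NP-40 at 4°C. Values, from duplicates, describe thermal stability against control samples on a log2 fold-change scale.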

sotrastaurin = compound: CN1CCN(c2nc(C3=C(c4c[nH]c5ccccc45)C(=O)NC3=O)c3ccccc3n2)CC1 [sotrastaurin]
How it was run: as §1

alvocidib = compound: CN1CC[C@H](c2c(O)cc(O)c3c(=O)cc(-c4ccccc4Cl)oc23)[C@H](O)C1 [alvocidib]
How it was run: as §1

Tubastatin A = compound: CN1CCc2c(c3ccccc3n2Cc2ccc(C(=O)NO)cc2)C1 [Tubastatin A]
How it was run: as §1

[1] = compound: CNC(=O)C1=CC=CC=C1NC2=NC(=NC=C2Cl)NC3=C(C=C(C=C3)N4CCOCC4)OC
How it was run: as §1

defactinib = compound: CNC(=O)c1ccc(Nc2ncc(C(F)(F)F)c(NCc3nccnc3N(C)S(C)(=O)=O)n2)cc1 [defactinib]
How it was run: as §1

rucaparib = compound: CNCc1ccc(-c2[nH]c3cc(F)cc4c3c2CCNC4=O)cc1 [rucaparib]
How it was run: as §1

[2] = compound: CNc1nc(-c2ccc3c(N)n[nH]c3c2)cc(N2C[C@@H](C(=O)NC3CCCCC3)CC[C@H]2C)n1
How it was run: as §1

encorafenib = compound: COC(=O)N[C@@H](C)CNc1nccc(-c2cn(C(C)C)nc2-c2cc(Cl)cc(NS(C)(=O)=O)c2F)n1 [encorafenib]
How it was run: as §1

[3] = compound: COC(=O)[C@H](CCSC)NC(=O)C1=C(C=C(C=C1)NC[C@H](CS)N)C2=CC=CC=C2
How it was run: as §1

[4] = compound: COC1=CC=C(C=C1)CN2C=CC3=C2C=C(C=C3)C(=O)NO
How it was run: as §1

filanesib = compound: CON(C)C(=O)N1N=C(c2cc(F)ccc2F)S[C@@]1(CCCN)c1ccccc1 [filanesib]
How it was run: as §1

zotarolimus = compound: CO[C@H]1C[C@@H]2CC[C@@H](C)[C@@](O)(O2)C(=O)C(=O)N2CCCC[C@H]2C(=O)O[C@H]([C@H](C)C[C@@H]2CC[C@H](n3cnnn3)[C@H](OC)C2)CC(=O)[C@H](C)/C=C(\C)[C@@H](O)[C@@H](OC)C(=O)[C@H](C)C[C@H](C)/C=C/C=C/C=C/1C [zotarolimus]
How it was run: as §1

idasanutlin = compound: COc1cc(C(=O)O)ccc1NC(=O)[C@@H]1N[C@@H](CC(C)(C)C)[C@](C#N)(c2ccc(Cl)cc2F)[C@H]1c1cccc(Cl)c1F [idasanutlin]
How it was run: as §1

alisertib = compound: COc1cc(Nc2ncc3c(n2)-c2ccc(Cl)cc2C(c2c(F)cccc2OC)=NC3)ccc1C(=O)O [alisertib]
How it was run: as §1

[5] = compound: COc1cc2nc(-c3cc(F)ccc3O)nc(N[C@@H]3CNC[C@H]3C(C)(C)O)c2cc1OC
How it was run: as §1

gefitinib = compound: COc1cc2ncnc(Nc3ccc(F)c(Cl)c3)c2cc1OCCCN1CCOCC1 [gefitinib]
How it was run: as §1

[6] = compound: COc1cccc2cc(-c3nc([C@H]4CC[C@H](C(=O)O)CC4)n4ncnc(N)c34)[nH]c12
How it was run: as §1

lapatinib = compound: CS(=O)(=O)CCNCc1ccc(-c2ccc3ncnc(Nc4ccc(OCc5cccc(F)c5)c(Cl)c4)c3c2)o1 [lapatinib]
How it was run: as §1

pictilisib = compound: CS(=O)(=O)N1CCN(Cc2cc3nc(-c4cccc5[nH]ncc45)nc(N4CCOCC4)c3s2)CC1 [pictilisib]
How it was run: as §1

UniProt Q04864, sequence (Q04864 whole entry, looked up): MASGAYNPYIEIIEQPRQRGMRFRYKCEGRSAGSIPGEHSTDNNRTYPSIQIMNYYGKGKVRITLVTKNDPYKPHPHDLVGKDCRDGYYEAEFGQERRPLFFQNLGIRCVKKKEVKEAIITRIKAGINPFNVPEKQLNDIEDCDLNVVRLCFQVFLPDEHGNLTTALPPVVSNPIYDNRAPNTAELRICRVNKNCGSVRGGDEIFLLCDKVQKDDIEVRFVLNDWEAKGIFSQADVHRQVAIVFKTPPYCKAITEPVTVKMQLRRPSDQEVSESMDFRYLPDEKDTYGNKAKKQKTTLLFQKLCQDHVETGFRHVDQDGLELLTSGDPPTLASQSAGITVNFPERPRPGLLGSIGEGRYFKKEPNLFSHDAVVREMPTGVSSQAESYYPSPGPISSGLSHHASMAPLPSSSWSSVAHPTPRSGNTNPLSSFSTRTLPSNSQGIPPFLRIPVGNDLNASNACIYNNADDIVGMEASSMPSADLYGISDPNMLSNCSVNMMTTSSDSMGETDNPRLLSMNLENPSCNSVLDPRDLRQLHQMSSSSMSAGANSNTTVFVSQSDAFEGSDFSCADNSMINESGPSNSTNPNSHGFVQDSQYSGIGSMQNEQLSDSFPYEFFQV
UniProt Q8IZV5, sequence (Q8IZV5 whole entry, looked up): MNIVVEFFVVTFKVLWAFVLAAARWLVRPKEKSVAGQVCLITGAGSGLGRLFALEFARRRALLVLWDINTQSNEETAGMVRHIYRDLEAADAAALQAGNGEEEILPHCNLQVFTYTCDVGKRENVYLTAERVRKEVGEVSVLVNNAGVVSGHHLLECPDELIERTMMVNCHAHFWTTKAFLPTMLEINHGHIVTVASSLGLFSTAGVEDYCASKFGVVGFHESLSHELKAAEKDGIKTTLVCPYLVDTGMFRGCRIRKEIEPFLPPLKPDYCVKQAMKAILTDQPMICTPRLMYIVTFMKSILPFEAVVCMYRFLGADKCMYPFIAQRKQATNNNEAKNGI
UniProt Q96EE3, sequence (Q96EE3 whole entry, looked up): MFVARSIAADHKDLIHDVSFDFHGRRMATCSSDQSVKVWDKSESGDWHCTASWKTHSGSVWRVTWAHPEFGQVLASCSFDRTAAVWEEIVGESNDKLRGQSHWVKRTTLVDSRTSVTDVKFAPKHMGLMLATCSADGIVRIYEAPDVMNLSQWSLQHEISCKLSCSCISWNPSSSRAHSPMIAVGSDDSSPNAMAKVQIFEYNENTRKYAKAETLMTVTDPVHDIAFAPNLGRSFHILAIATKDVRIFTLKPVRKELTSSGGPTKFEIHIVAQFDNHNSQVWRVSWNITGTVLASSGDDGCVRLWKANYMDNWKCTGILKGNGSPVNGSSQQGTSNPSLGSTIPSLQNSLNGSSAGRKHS
UniProt P54136, sequence (P54136 whole entry, looked up): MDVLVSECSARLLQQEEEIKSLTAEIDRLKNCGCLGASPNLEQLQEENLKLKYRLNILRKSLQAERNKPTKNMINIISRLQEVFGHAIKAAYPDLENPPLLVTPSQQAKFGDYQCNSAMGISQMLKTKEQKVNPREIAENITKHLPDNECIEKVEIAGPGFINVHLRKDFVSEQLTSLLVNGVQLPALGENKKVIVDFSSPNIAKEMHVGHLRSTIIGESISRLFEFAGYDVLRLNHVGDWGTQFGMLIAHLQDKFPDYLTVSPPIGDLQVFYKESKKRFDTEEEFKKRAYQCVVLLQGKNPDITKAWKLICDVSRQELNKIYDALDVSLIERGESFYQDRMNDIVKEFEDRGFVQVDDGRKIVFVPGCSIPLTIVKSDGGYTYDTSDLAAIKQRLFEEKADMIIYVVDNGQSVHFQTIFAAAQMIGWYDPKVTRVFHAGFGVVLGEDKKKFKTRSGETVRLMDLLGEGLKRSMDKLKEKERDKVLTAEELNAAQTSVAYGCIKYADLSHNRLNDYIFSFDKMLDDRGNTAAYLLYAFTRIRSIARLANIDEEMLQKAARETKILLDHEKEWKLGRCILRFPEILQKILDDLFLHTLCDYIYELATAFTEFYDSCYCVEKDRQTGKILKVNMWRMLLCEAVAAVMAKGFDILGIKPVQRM
UniProt Q9BY42, sequence (Q9BY42 whole entry, looked up): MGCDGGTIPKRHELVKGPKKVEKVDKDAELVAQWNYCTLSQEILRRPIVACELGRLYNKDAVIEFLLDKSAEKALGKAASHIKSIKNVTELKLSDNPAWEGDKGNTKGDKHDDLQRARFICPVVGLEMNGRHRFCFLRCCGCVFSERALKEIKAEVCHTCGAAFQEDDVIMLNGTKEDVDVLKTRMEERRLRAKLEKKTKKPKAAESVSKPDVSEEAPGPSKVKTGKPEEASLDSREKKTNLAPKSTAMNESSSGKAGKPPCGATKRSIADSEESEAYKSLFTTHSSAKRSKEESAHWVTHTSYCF
UniProt O00767, sequence (O00767 whole entry, looked up): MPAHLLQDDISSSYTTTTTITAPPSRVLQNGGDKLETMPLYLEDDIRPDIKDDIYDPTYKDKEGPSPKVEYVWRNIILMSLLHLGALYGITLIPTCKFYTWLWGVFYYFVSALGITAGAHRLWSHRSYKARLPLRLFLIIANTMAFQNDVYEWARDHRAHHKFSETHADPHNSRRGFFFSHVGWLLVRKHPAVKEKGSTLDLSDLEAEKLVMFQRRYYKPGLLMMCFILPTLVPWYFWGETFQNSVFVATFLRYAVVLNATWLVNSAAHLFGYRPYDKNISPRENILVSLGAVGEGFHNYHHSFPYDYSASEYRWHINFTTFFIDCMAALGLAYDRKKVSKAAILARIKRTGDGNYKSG
UniProt P49756, sequence (P49756 whole entry, looked up): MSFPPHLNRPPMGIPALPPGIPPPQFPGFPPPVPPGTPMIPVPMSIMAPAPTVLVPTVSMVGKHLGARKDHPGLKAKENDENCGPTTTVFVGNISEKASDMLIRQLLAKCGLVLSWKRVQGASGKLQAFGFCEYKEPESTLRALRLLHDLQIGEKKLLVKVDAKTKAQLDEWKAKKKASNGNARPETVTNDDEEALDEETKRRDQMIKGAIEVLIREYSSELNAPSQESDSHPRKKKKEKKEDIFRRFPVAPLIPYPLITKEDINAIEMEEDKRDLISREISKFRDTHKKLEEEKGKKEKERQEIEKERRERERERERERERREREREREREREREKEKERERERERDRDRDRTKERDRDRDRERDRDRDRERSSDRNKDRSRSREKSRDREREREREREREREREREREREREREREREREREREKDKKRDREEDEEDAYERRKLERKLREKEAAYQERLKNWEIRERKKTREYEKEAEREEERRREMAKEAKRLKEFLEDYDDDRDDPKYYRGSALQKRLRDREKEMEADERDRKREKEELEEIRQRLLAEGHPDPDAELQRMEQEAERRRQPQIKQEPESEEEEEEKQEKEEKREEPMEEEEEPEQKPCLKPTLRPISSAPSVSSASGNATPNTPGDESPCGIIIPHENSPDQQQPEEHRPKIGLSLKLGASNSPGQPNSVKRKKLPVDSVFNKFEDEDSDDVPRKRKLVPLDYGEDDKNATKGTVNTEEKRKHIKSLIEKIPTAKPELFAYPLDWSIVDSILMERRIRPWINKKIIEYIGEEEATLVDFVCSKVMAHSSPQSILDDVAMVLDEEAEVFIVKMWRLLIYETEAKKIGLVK
UniProt Q15436, sequence (Q15436 whole entry, looked up): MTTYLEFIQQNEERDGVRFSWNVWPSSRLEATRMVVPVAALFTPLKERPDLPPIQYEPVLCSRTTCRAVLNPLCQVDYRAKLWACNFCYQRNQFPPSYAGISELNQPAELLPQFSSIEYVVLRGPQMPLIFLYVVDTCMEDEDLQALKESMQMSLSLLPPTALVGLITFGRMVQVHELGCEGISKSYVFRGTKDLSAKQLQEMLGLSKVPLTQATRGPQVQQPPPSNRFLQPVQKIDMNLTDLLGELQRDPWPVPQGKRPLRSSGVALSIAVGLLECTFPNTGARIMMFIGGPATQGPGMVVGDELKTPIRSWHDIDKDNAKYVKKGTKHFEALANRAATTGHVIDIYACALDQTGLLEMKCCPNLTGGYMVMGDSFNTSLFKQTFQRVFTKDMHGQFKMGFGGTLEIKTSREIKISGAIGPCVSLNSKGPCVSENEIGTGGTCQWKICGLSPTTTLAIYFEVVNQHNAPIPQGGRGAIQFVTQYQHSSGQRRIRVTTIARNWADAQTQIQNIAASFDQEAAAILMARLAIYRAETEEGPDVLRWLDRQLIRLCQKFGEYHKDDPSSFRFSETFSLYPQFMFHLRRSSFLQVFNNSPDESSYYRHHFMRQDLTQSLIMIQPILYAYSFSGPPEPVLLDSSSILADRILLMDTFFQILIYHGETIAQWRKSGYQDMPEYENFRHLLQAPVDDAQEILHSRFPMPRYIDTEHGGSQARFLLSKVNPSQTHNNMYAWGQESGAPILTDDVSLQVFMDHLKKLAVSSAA
UniProt Q13546, sequence (Q13546 whole entry, looked up): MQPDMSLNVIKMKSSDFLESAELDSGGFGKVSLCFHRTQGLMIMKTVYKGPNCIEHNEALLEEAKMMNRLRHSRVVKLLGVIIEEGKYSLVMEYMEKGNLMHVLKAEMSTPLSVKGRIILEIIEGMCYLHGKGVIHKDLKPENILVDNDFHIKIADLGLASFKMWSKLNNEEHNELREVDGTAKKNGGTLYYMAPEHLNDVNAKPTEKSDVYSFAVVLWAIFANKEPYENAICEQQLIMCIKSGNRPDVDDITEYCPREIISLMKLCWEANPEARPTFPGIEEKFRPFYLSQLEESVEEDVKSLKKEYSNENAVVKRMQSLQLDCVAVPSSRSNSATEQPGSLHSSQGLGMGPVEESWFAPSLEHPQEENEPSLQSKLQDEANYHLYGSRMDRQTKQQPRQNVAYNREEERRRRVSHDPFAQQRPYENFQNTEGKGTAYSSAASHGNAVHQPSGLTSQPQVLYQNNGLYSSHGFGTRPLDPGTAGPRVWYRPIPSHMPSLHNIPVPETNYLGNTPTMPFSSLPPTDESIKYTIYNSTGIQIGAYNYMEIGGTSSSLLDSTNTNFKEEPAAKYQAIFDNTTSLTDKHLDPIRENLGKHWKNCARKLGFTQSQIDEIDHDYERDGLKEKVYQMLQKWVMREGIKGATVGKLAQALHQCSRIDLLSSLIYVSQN

Target	log2 fold change (saracatinib)	log2 fold change (sotrastaurin)	log2 fold change (alvocidib)	log2 fold change (Tubastatin A)	log2 fold change [1]	log2 fold change (defactinib)	log2 fold change (rucaparib)	log2 fold change [2]	log2 fold change (encorafenib)	log2 fold change [3]	log2 fold change [4]	log2 fold change (filanesib)	log2 fold change (zotarolimus)	log2 fold change (idasanutlin)	log2 fold change (alisertib)	log2 fold change [5]	log2 fold change (gefitinib)	log2 fold change [6]	log2 fold change (lapatinib)	log2 fold change (pictilisib)
RARS (UniProt P54136)	-0.103	-0.192	0.151	0.008	-0.073	0.187	0.367	0.138	0.217	-0.024	-0.045	0.079	0.049	0.052	-0.059	-0.032	-0.025	-0.203	-0.008	-0.07
RSRC2 (UniProt Q7L4I2)	0.015	0.049	0.055	-0.055	-0.125	-0.048	-0.004	-0.016	-0.005	0.024	0.033	0.066	-0.002	0.048	-0.102	0.034	0.005	0.022	-0.021	0.011
RDH10 (UniProt Q8IZV5)	0.005	0.016	-0.043	0.04	0.068	-0.002	-0.034	0.072	-0.011	-0.063	-0.007	-0.023	-0.03	-0.14	0.013	0.031	0.083	0.036	0.037	0.009
REL (UniProt Q04864)	-0.028	-0.049	-0.059	0.008	0.052	-0.12	0.089	-0.013	-0.046	-0.016	-0.006	0.051	0.004	0.033	0.068	0.062	0.148	-0.086	-0.031	-0.243
RBM25 (UniProt P49756)	-0.025	-0.109	-0.133	0.058	-0.164	-0.24 (active)	0.03	-0.091	-0.094	0.014	0.285 (active)	0.112	0.022	0.022	-0.044	-0.035	0.001	0.043	-0.024	0.052
RCOR1 (UniProt Q9UKL0)	-0.011	-0.047	-0.066	0.028	-0.017	-0.119	-0.005	0.073	0	-0.002	-0.039	0.002	-0.044	0	0.013	0.003	-0.002	0.015	0.019	0.005
RPS27A (UniProt P62979)	0.029	0.107	0.136	-0.013	0.05	0.227	0.105	0.043	-0.007	0.156	-0.084	0.215	0.009	0.129	-0.041	-0.066	-0.076	-0.185	-0.006	-0.13
SCD (UniProt O00767)	0.066	0.036	0.049	-0.234	0.024	0.025	-0.006	-0.164	0.04	0.045	-0.458 (active)	-0.074	-0.024	-0.001	0.014	-0.054	0.019	0.048	-0.017	-0.053
RTF2 (UniProt Q9BY42)	-0.021	-0.007	-0.01	0.099	0.083	-0.151	0.027	-0.142	0.058	-0.045	-0.021	0.09	0.03	0.066	0.024	0.036	0.049	0	0.026	-0.027
SEH1L isoform 1 (UniProt Q96EE3)	0.009	-0.022	0.018	-0.015	-0.029	-0.012	-0.016	-0.053	0.025	-0.007	-0.004	0.012	-0.03	-0.014	-0.024	0.025	0.015	0.038	-0.045	0.017
RIPK1 (UniProt Q13546)	-0.197	-0.208	-0.047	0.017	0.191	0.028	0.161	0.212	0.073	-0.097	0	0.049	0.098	0.022	-0.052	0.032	0.043	-0.214	0.055	0.027
RPS3A (UniProt P61247)	-0.034	0.015	0.171	0.075	0.105	0.192	0.101	0.069	0.047	-0.018	-0.112	0.117	0.006	0.069	-0.052	-0.009	-0.06	-0.152	0.053	-0.078
SEC23A (UniProt Q15436)	0.133	0.008	-0.066	-0.008	-0.019	-0.078	0.296 (active)	0.037	-0.171	-0.035	0.024	0.013	0.025	-0.026	-0.027	0.043	0.007	0.01	-0.045	0.049
RETSAT (UniProt Q6NUM9)	-0.088	0.054	0.03	0.185	0.02	-0.05	-0.001	-0.014	0.012	-0.075	0.051	0.109	0.094	-0.077	0.067	0.064	0.052	-0.093	0.192	0.074
RRP12 (UniProt Q5JTH9)	-0.024	-0.118	0.233	0.125	-0.057	-0.006	0.183	-0.005	0.138	0.076	-0.03	0.288	-0.046	0.032	0.204	0.222	-0.104	-0.222	-0.128	0.032
